# According to ChEMBL document CHEMBL2218924, “A broad activity screen in support of a chemogenomic map for kinase signalling research and drug discovery” (Biochem J, 2013):
# Tests used:
# [1] = biological target: T1, Phosphorylase b kinase gamma catalytic chain, liver/testis isoform (Homo sapiens) (UniProt P15735); conditions: at 1 µM
# T1 sequence (whole entry): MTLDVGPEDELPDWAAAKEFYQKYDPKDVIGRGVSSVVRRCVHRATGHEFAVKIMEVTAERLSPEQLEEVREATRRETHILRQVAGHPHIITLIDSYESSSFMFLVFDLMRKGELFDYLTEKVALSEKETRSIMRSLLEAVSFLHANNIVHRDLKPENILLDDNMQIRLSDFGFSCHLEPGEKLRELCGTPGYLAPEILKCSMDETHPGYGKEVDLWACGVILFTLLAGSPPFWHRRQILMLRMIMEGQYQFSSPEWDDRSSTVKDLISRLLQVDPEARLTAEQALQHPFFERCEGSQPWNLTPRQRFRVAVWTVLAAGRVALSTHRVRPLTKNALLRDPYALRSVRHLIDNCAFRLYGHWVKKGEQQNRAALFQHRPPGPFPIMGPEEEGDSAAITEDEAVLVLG
# [2] = biological target: T1, Phosphorylase b kinase gamma catalytic chain, liver/testis isoform (Homo sapiens); conditions: at 10 µM
# [3] = biological target: Serine/threonine-protein kinase pim-1 (Homo sapiens) (UniProt P11309); conditions: at 1 µM
# [4] = biological target: Serine/threonine-protein kinase pim-1 (Homo sapiens) (UniProt P11309); conditions: at 10 µM
# [5] = biological target: Serine/threonine-protein kinase pim-2 (Homo sapiens) (UniProt Q9P1W9); conditions: at 1 µM
# [6] = biological target: Serine/threonine-protein kinase pim-2 (Homo sapiens) (UniProt Q9P1W9); conditions: at 10 µM
# [7] = biological target: Serine/threonine-protein kinase pim-3 (Homo sapiens) (UniProt Q86V86); conditions: at 1 µM
# [8] = biological target: Serine/threonine-protein kinase pim-3 (Homo sapiens) (UniProt Q86V86); conditions: at 10 µM
# [9] = biological target: Serine/threonine-protein kinase PLK1 (Homo sapiens) (UniProt P53350); conditions: at 1 µM
# [10] = biological target: Serine/threonine-protein kinase PLK1 (Homo sapiens) (UniProt P53350); conditions: at 10 µM
# Serine/threonine-protein kinase pim-2 (Homo sapiens), sequence (Q9P1W9 whole entry, looked up): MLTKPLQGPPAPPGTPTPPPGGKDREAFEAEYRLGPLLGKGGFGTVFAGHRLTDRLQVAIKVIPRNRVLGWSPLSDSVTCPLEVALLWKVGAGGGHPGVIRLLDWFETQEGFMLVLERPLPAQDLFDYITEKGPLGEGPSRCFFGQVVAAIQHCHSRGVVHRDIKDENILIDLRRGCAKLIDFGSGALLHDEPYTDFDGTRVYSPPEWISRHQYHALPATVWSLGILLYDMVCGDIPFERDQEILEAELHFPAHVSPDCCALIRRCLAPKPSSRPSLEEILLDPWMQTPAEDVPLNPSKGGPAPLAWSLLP
# Serine/threonine-protein kinase pim-1 (Homo sapiens), sequence (P11309 whole entry, looked up): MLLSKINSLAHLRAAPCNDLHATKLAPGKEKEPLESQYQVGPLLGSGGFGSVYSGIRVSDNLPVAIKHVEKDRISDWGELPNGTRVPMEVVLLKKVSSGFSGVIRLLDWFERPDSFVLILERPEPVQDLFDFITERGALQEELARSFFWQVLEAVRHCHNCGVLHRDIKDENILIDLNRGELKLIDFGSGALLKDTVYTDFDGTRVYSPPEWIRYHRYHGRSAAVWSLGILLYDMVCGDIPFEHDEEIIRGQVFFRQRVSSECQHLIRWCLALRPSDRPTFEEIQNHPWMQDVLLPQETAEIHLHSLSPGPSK
# Serine/threonine-protein kinase PLK1 (Homo sapiens), sequence (P53350 whole entry): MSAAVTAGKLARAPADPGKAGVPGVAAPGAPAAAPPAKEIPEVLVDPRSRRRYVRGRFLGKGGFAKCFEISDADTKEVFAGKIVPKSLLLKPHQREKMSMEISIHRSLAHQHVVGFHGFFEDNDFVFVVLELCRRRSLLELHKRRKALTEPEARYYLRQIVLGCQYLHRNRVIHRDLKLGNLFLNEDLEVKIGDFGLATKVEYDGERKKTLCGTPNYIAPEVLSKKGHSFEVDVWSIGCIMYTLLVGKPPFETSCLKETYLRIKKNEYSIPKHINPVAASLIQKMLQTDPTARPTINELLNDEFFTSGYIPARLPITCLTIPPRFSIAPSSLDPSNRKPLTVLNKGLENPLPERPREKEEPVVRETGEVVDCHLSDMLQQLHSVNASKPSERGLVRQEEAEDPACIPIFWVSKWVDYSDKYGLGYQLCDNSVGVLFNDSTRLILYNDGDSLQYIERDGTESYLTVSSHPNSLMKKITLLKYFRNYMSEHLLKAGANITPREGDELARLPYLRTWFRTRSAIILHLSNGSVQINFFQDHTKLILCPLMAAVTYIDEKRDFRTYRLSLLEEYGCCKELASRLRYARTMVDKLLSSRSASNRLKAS
Structure (SMILES),residual activity [1] [%],residual activity [2] [%],residual activity [3] [%],residual activity [4] [%],residual activity [5] [%],residual activity [6] [%],residual activity [7] [%],residual activity [8] [%],residual activity [9] [%],residual activity [10] [%]
O=C1NC(=O)/C(=C/c2ccc3c(c2)OC(F)(F)O3)S1,85,94,37,5,58,10,88,41,101,61
CC(C)n1cnc2c(NCc3ccccc3)nc(NCCCO)nc21,96,75,107,75,134,87,93,96,89,52
O=C(Nc1cccc(Nc2cc(Nc3cccc(C(F)(F)F)c3)ncn2)c1)C1CC1,86,98,112,–,88,108,93,102,99,91
Cc1cc(Nc2nc(-c3ccccc3)nc3ccccc23)n[nH]1,–,35,104,57,126,–,–,–,73,40
CCOc1cc2ncnc(Nc3cccc(Br)c3)c2cc1OCC,92,108,65,57,92,79,96,94,80,81
O=c1cc(-c2cccc3c2Sc2ccccc2S3)oc(N2CCOCC2)c1,96,100,93,30,68,29,102,85,95,99
Cc1cncc2cccc(S(=O)(=O)N3CCCN(C(=O)CN)C[C@H]3C)c12,82,49,100,84,–,–,92,86,90,59
CCN(CC)C(=O)c1ccc(Nc2nc(OCC3CCCCC3)c3nc[nH]c3n2)cc1,–,–,77,56,143,–,–,–,78,66
COc1ccc(OC)c2c(=S)c3ccccc3[nH]c12,119,103,97,52,117,77,88,80,80,91
N#C/C(=C(\N)Sc1ccc(N)cc1)c1ccccc1C(F)(F)F,–,108,79,83,130,133,87,84,85,90
Nc1ccc2ncnc(NCCc3ccc(Oc4ccccc4)cc3)c2c1,88,75,100,93,93,136,90,89,90,85
O=C1Nc2ccc(Br)cc2/C1=C\c1cc2c([nH]1)CCCC2,77,78,–,105,129,106,105,112,82,80
Nc1nc(Nc2ccc(S(N)(=O)=O)cc2)nn1C(=S)Nc1c(F)cccc1F,86,31,96,77,125,–,95,95,–,–
Cc1nc(-c2ccccc2)c(-c2ccncc2)o1,109,95,78,60,121,117,93,99,92,93
Cc1cccc(-c2[nH]c(C(C)(C)C)nc2-c2ccc3c(c2)OCO3)n1,–,–,–,–,–,–,103,97,80,75
COc1ccc(S(=O)(=O)N(CCO)c2ccccc2CN(C)C/C=C/c2ccc(Cl)cc2)cc1,116,83,96,73,143,137,86,82,76,72
c1ccc2c(-c3ccncc3)c[nH]c2c1,103,86,97,49,97,–,91,86,86,65
Cc1cc2ncc(-c3ccccc3)nc2cc1C,94,101,97,84,126,–,100,96,81,75
COc1cc2ncnc(Nc3ccc(NC(=O)c4ccccc4)cc3)c2cc1OC,101,–,88,96,85,–,107,99,105,–
C[C@@H](N)[C@H]1CC[C@H](C(=O)Nc2ccncc2)CC1,101,93,126,115,118,121,98,99,107,105
CNc1cc2c(Nc3cccc(Br)c3)ncnc2cn1,104,107,64,42,86,88,96,81,99,94
CN(C)CCCn1cc(C2=C(c3c[nH]c4ccccc34)C(=O)NC2=O)c2ccccc21,88,63,–,–,15,4,22,5,114,84
CO[C@@H]1[C@H](N(C)C(=O)c2ccccc2)C[C@H]2O[C@]1(C)n1c3ccccc3c3c4c(c5c6ccccc6n2c5c31)C(=O)NC4,44,29,33,16,80,94,93,88,–,61
N#CC(C#N)=C(N)/C(C#N)=C/c1ccc(O)cc1,–,–,–,–,–,118,–,88,79,36
Oc1ccc(-c2nc(-c3ccc(F)cc3)c(-c3ccncc3)[nH]2)cc1,107,98,96,91,125,–,96,92,94,83
CC(=O)c1ccc(N2CCOCC2)cc1O,–,–,82,87,91,129,96,91,91,68
COc1cc2ncnc(Nc3ccc(Oc4ccccc4)cc3)c2cc1OC,95,123,81,132,135,142,95,93,74,72
Cn1cc(/C=C2\C(=O)Nc3ccc(S(N)(=O)=O)cc32)c2ccccc21,24,9,76,111,109,97,102,–,109,93
CCN(CC)CCCCN1c2ccccc2Oc2ccc(Cl)cc21,112,122,–,–,97,125,92,47,109,76
